Screening results: PubChem BioAssay, National Center for Advancing Translational Sciences (NCATS)
A selection: hits, their analogues and other compounds. The true share with any hit is near 1.7%.
PTHR1 ag – PTHR1 (human) receptor agonism. Q03431. HEK293 GP2 PTHR1 cells, GloSensor cAMP luminescence, 1 h. 410,000 tested, 0.075% active. Potency, µM (highest dose often 115 µM), for the others: at the top dose activation, actives largely listed as activators; note: nearly all actives have a fitted effect of over 55% in size
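HEK-293-derived GP2 cells expressing PTHR1 and a GloSensor cAMP reporter, 3,000/well, plated overnight, given luciferin plus IBMX (each 0.5 mM as added) for 1 h at 37 °C, then compound for 1 h at 37 °C. Luminescence was read after 15 min at room temperature.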
GLP-1R agonist – activates the human GLP-1 receptor | HEK293 GLP-1R CRE-luciferase, luminescence, 4-6 h; cells express a hypersensitive GLP-1R form | Potency, µM (highest dose often 45.6 µM), for inactives: at the highest dose activation, actives largely listed as activators | 380,000 tested, 0.007% active | AID 624172; note: % of control where 0% means no effect
GLP1R cytotox – cytotoxicity in counter-screen for GLP-1R inverse agonists. HEK293 cAMP-luciferase reporter cells, luminescence, 24 h. Potency, µM (series often up to 38.3 µM), for the others: at the top dose activity change, negative = inhibition, actives largely listed as inhibitors. 410,000 tested, 0.13% active;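 note: loss of luciferase light is scored as toxicity; % is set by controls: 0 for no effect and ±100 for the full control effect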
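Luminescence readout: signal drop marks cytotoxicity. Plated cells grew 12 h at 37 °C, 5% CO2, received 23 nL compound for 24 h, then got luciferase reagent, read after 12 min at RT.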
GLP1R inv ag – acts as inverse agonist at human GLP-1 receptor; HEK293 GLP-1R CRE-luciferase, luminescence, 24 h; GLP-1R form is constitutively active; Potency, µM (highest dose often 38.3 µM), without a hit: top-dose activity change, negative = inhibition, actives largely listed as inhibitors; P43220; 410,000 tested, 1.6% active; AID 624417; note: % is set by controls: 0 for no effect and ±100 for the full control effect; nearly all actives have a fitted effect of over 55% in size
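Readout was luciferase luminescence, measured 12 min after detection reagent at room temperature. Beforehand, GLP-1R reporter HEK293 cells had sat 12 h, then received compounds for 24 hr at 37 deg C.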
An asterisk follows results filed as active; i = inactive; ? = inconclusive; · = not tested or not shown; [ ] = another dose, or the depositor's remark. Calls come from the whole dose curve; as a rule, active = well fitted curve in the direction sought with a large enough effect; inconclusive = small, poorly fitted or top-dose-only effect, or another doubt; inactive = no such curve, though single readings can be large; an effect the other way counts as inactive or inconclusive. Potency is the fitted concentration of half-maximal effect.

SMILES	PTHR1 ag	GLP-1R agonist	GLP1R cytotox	GLP1R inv ag
Cc1cc(SCC(=O)N/N=C/c2ccc(O)cc2O)c(C)cc1Br	-16%[57.5 µM]	-7%	-18%	7.9µM*
O=C(c1cnn2ccccc12)N1CCN(C2CCCCC2)CC1	-14%	13%	-5%	13%
Nc1ccccc1SCc1csc(-c2ccc(Cl)cc2)n1	-47%	21%	28%	10µM*
Cc1nn2c(N3CCN(C4CCCC4)CC3)cc(C(C)(C)C)nc2c1-c1ccccc1	-16%	-6%	14%	5%
CN(C)CCN(Cc1ccccc1)c1ccnc(N(C)C)c1C#N	i	6%	1%	1%
Cc1cccc(C)c1NC(=O)[C@H](C)N	·	-4%[19.8 µM]	·	·
CN1CCN(C(=S)c2cn(Cc3ccc(F)cc3)c3ccccc23)CC1	i	10%	-7%	10µM*
CC(C)CCNC(=O)c1onc(CSc2ccccc2)c1C(=O)NCCC(C)C	-4%	7%	-14%	4µM*
Cc1cc([N+](=O)[O-])ccc1NC(=S)NC(=O)Cc1ccccc1	i	15%	-14%	?
Cc1cccc(N2C(=O)CSC23C(=O)N(CC(=O)NCCc2ccccc2)c2ccccc23)c1 (configuration not stated)	i	-5%	-4%	-12%
O=C(Nc1cccc(Cl)c1)Nc1csc([N+](=O)[O-])c1	-36%	-2%	?	6.3µM*
CN1C(=O)CC(C)(c2ccccc2)C1=O (configuration not stated)	·	0%	·	·
Fc1ccc(-[n+]2nc(Nc3ccccc3)sc2-c2c3ccccc3cc3ccccc23)cc1	-11%	2%	?	11µM*
COc1ccc(Cc2c(-c3cccc(Cl)c3)nc3cc(C)c(Br)c(C)n23)c(C)c1	-43%	-1%	0%	8.9µM*
CCOC(=O)c1ccccc1NC(=O)c1cc2c(=O)oc3ccc(C)cc3c2s1	-23%	0%	5%	13%
CCOC(=O)[C@@](C)(N)Cc1ccc(O)c(O)c1	·	0%	·	·
O=C1c2ccccc2C(=O)c2c(NCc3cccnc3)cccc21	-6%	3%	-2%	14%
COc1ccc(-c2cc(C)no2)cc1S(=O)(=O)N1CCCN(Cc2ccccc2Cl)C1	-8%	8%	-2%	8.9µM*
Cc1nc2sc(C(N)=O)c(N)c2c2c1CCCC2	-14%	-6%	17%	1.1µM*
CC(=O)c1ccc(N2CCN(c3ncccn3)CC2)c([N+](=O)[O-])c1	-4%	13%	0%	19%
Cc1ccc2[nH]c3c(c2c1)CN(C(=O)CN1CCN(Cc2ccc4c(c2)OCO4)CC1)CC3	i	-3%	-18%	3.5µM*
COc1ccc(OC)c(NC(=O)CC2SC(=Nc3ccc(F)cc3)N(CCC3=CCCCC3)C2=O)c1 (configuration not stated)	-2%	10%	-8%	4.5µM*
COc1ccccc1N1CCN(C(=O)CSc2nc3ccccc3nc2N2CCC(C)CC2)CC1	-21%	9%	-1%	5µM*
COc1ccc(C(=O)N(c2ccc(C)cc2)S(=O)(=O)c2ccc(C)cc2)cc1	-5%	·	?	3.2µM*
N#Cc1ccccc1CSc1nnc(-c2ccc(Br)cc2)o1	-23%	18%	4%	16%
SMILES	PTHR1 ag	GLP-1R agonist	GLP1R cytotox	GLP1R inv ag
CC(C)NCC(O)COC1CCC(C(C)(C)C)CC1 (configuration not stated)	61%	-4%	?	7.1µM*
COc1ccccc1C(C[N+](=O)[O-])c1c(N)n(C)c(=O)n(C)c1=O (configuration not stated)	-33%	-11%	?	2.8µM*
O=C(Nc1cc(S(=O)(=O)N2CCCCC2)ccc1Cl)c1ccccc1NS(=O)(=O)c1ccc(F)cc1	i	-11%	?	2.8µM*
CCOC(=O)Cn1c(S(=O)(=O)Cc2ccc(F)cc2)nc(-c2ccccc2)c1-c1ccccc1	-11%	0%	-4%	-35%
CCn1c(SCc2ccccc2)nnc1C1CCCCC1	-7%	13%	1%	4µM*
CCN(CC)C(=O)c1sc2c(c1C)c(=O)n(-c1ccccc1)c(=O)n2Cc1c(C)cc(C)cc1C	-25%	·	-4%	13%
Cc1onc(-c2ccccc2)c1C(=O)NC(=S)NNC(=O)c1ccccc1O	-18%	1%	?	2.8µM*
